Screen size: about 200,000 compounds; about 18,000 (9%) were called active. Rule as the data show it: active = inhibition above about 50%; inactive = the rest. This excerpt belongs to a sample that is enriched for actives.

The test is described as follows: antileishmanial activity against promastigotes – primary screen (AID 1063).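 Also: promastigotes grown with compound for 44 hours at 28 °C.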 As to conditions: Leishmania major promastigotes, resazurin fluorescence viability; at 10 µM; hits give high values. A general note: The colour change of resazurin is a common sign of viable cells or microbes.
As for `N#C/C(=C/c1cccc([N+](=O)[O-])c1)c1nnc2n1CCCCC2`, the inhibition (commonly the relative decrease from the control value, in per cent) was 81.3% (active).

Regarding `Cc1c(Br)c([N+](=O)[O-])nn1CC(=O)N1CCN(Cc2ccccc2)CC1`, the inhibition was 0.53% (inactive).

With `CCc1ccc2c(c1)C1(NN=C(c3ccccc3)S1)C(=O)N2` (stereo not given), the inhibition is 99.1% (active).

With `CC(=O)Oc1ccccc1C1=NN(C(C)=O)C(c2ccccc2)C1` (stereo not given), the inhibition is -5.99% (inactive).

On to `O=C(NCCN1CCOCC1)c1cc(Sc2cccc(Cl)c2)nc2ccccc12`, for which the inhibition was 1.33% (inactive).

Regarding `N/C(=N\OC(=O)CCCC(=O)O)c1ncc(C(F)(F)F)cc1Cl`, the inhibition is -0.94% (inactive).

For `CC1(C)C(=O)Nc2ccccc2N1C(=O)COC(=O)Cn1cnc2ccccc2c1=O`, the inhibition was -3.68% (inactive).

In the case of `CN1CCN(/N=C2/C(=O)Nc3ccc([N+](=O)[O-])cc32)CC1`, the inhibition is -2.49% (inactive).

For the molecule `CCN(c1ccccc1)S(=O)(=O)c1cccc(C(=O)O)c1`, the inhibition is -3.46% (inactive).

For `CCCCc1nc(NCCN)c(C#N)c2c1CSC(C)(C)C2`, the inhibition is 100% (active).

Take `O=C(NNC(=S)NCCCN1CCOCC1)c1ccncc1`: the inhibition was -2.18% (inactive).

As to `COc1ccc(N=C2SC(C(=O)Nc3ccc(F)cc3)CC(=O)N2C)cc1` (stereo not given), the inhibition is 20.6% (inactive).

As for `Cc1cc(C)nc(NS(=O)(=O)c2ccc(N/C=C\C(=O)c3cccs3)cc2)n1`, the inhibition is 4.34% (inactive).

In the case of `COc1ccc(CCNC(=O)CCn2c(=O)c3ccccc3n(CC(=O)NCC3CCCO3)c2=O)cc1OC` (stereo not given), the inhibition was -3.03% (inactive).

`N#C/C(=C\c1ccc(-c2cccc([N+](=O)[O-])c2)o1)C(=O)NCCN1CCOCC1`: the inhibition is 17.4% (inactive).

Take `COc1cccc(NC(=O)c2ccc3c(SCC(=O)O)c4c(nc3c2)CCCC4)c1`: the inhibition is 7.5% (inactive).

Regarding `CC(=O)Nc1ccc(S(=O)(=O)N(C)c2ccc(OCC(=O)OCC(=O)N3CCCCC3)cc2)cc1`, the inhibition was -6.69% (inactive).

In the case of `COc1ccccc1N1CCN(C(=O)c2ccc(S(=O)(=O)N3CCCCC3)cc2)CC1`, the inhibition is 59.5% (active).

Take `Cc1ccc(S(=O)(=O)N(C)C)cc1NC(=O)COC(=O)C1COc2ccccc2O1` (stereo not given): the inhibition is 4.18% (inactive).

For `CCc1ccc(NC(=O)N2CCN(c3ccccc3)CC2)cc1`, the inhibition was 25.5% (inactive).

`CC(C)CCN1CCN(Cc2ccc(C(F)(F)F)cc2)CC1CCO` (stereo not given): the inhibition is 87.1% (active).

In the case of `COc1ccc2nc(Nc3nc4ccc(NC(C)=O)cc4s3)sc2c1`, the inhibition is 6.91% (inactive).

`COc1ccc(/C=C/C(=O)N2CCCC2)cc1OC`: the inhibition was -1.79% (inactive).

Regarding `CCOC(=O)N1CCN(Cc2nc(Cc3cccc(C(F)(F)F)c3)no2)CC1`, the inhibition is 4.8% (inactive).

For the molecule `COC(=O)C1=C(N)Oc2cc(C)oc(=O)c2C1c1cccnc1` (stereo not given), the inhibition is 42.3% (inactive).

For the molecule `COc1ccccc1NC(=O)/C=C/C(=O)O`, the inhibition was -7.02% (inactive).

Turning to `O=C(O)CCCCOn1ccnc1`, the inhibition was -5.36% (inactive).

For `O=C1CC(=O)Nc2cc(S(=O)(=O)N3CCN(c4cccc(C(F)(F)F)c4)CC3)ccc2N1`, the inhibition was -5.33% (inactive).

As to `Cc1ccc(C(NC(=O)N2CCCC2)C(Cl)(Cl)Cl)cc1F` (stereo not given), the inhibition is -2.3% (inactive).

For the molecule `Brc1ccc(OCCn2ccnc2)cc1`, the inhibition was 9.23% (inactive).

Consider `Cn1cnnc1Sc1ccc(CN2CCN(C3CCCC3)C(CCO)C2)o1` (stereo not given), for which the inhibition is -0.44% (inactive).

As to `CC1CCN(c2ccc([N+](=O)[O-])cc2C(N)=O)CC1`, the inhibition is -3.26% (inactive).

Consider `O=C(Nc1ccc2oc(-c3ccc4ccccc4c3)nc2c1)c1cccs1`, for which the inhibition is -1.1% (inactive).

For `CCCCC(=O)Nc1nc(C)c(-c2csc(Nc3ccc(Cl)cc3)n2)s1`, the inhibition is 27% (inactive).

With `S=C(Nc1ccc2c(c1)OCO2)N1CCCC1`, the inhibition was -4.06% (inactive).

Consider `Cc1cccc(/C(N)=N/OC(=O)c2ccccc2Cl)c1`, for which the inhibition was 16.9% (inactive).

For `O=[N+]([O-])c1ccccc1NCc1ccc(Cl)cc1`, the inhibition was -7.18% (inactive).

Consider `O=C(COC(=O)C1CCCCC1)Nc1ccc([N+](=O)[O-])cc1`, for which the inhibition is -5.31% (inactive).

As to `COc1ccc(-c2n[nH]c(C)c2-c2ccc(OC)c(OC)c2)c(O)c1`, the inhibition was 4.64% (inactive).

As to `O=[N+]([O-])c1ccc2oc(-c3cccc(O)c3)nc2c1`, the inhibition is -1.6% (inactive).

Consider `COc1ccc(-c2csc(-c3cccs3)n2)cc1OC`, for which the inhibition is 0.19% (inactive).

Regarding `O=C(O)Cc1sc(-c2ccc(C(=O)O)cc2)nc1-c1ccccc1`, the inhibition was -1.45% (inactive).

Regarding `O=C(CP(=O)(c1ccccc1)c1ccccc1)N1CCOCC1`, the inhibition was -9.31% (inactive).

For `Cc1nc(SCC(=O)Nc2cc(C)on2)c2c3c(sc2n1)CCCC3`, the inhibition is 1.37% (inactive).

For the molecule `COc1ccc(/C=C/C(=O)c2ccc(NS(=O)(=O)c3ccc(C)cc3)cc2)cc1O`, the inhibition is 99.6% (active).

On to `C=CCCC(=O)Nc1nc(C)c(-c2csc(Nc3ccc(Cl)cc3)n2)s1`, for which the inhibition was 40.7% (inactive).

For `CC(C)OC(=O)CN1C(=O)c2ccccc2C1=O`, the inhibition was 14.7% (inactive).

Regarding `NS(=O)(=O)c1ccc(CNC(=O)c2ccc(Cl)cc2[N+](=O)[O-])cc1`, the inhibition was 52.1% (active).

Consider `CN(CCN1CCOCC1)Cc1nc(-c2ccc3c(c2)OCO3)no1`, for which the inhibition is 39.3% (inactive).

As to `C=CS(=O)c1sc(Cl)c(N2CCOCC2)c1[N+](=O)[O-]` (stereo not given), the inhibition was 20.9% (inactive).

With `O=C(NCCN1C(=O)S/C(=C\c2cccnc2)C1=O)c1cccc(OC(F)F)c1`, the inhibition was 50.6% (active).

`COCCCN(C(=S)Nc1c(C)cc(C)cc1C)C(C)c1ccncc1` (stereo not given): the inhibition was 1.38% (inactive).

On to `O=c1[nH]n2c(-c3ccccc3)nc(O)c2c2ccccc12`, for which the inhibition was -6.91% (inactive).

Turning to `Cc1ccc(CN2CCN(/N=C/c3cccnc3)CC2)c(C)c1`, the inhibition was 13.4% (inactive).

Consider `COc1ccc(CN2CCN(Cc3cn(C)nc3-c3ccccc3)CC2CCO)c(C)c1C` (stereo not given), for which the inhibition was -0.96% (inactive).

On to `COc1ccc(NC(=S)SC)cc1OC`, for which the inhibition was 80.4% (active).

For `CC(N=Cc1nc(-c2ccccc2)oc1O)c1ccccc1` (stereo not given), the inhibition is -1.28% (inactive).

For the molecule `COc1cc(CN2CC(C)CC(C)C2)cc([N+](=O)[O-])c1O` (stereo not given), the inhibition is 16.2% (inactive).

Take `COc1ccc(CCNS(=O)(=O)c2ccc(F)cc2)cc1OC`: the inhibition is -4.28% (inactive).

Turning to `Cc1ccc(CSc2nc3[nH]ncc3c(=O)[nH]2)cc1`, the inhibition is -3.25% (inactive).

Turning to `CCOc1ccc(CN2CCN(Cc3ccc(C)o3)CC2CCO)cc1` (stereo not given), the inhibition was -0.08% (inactive).

Turning to `Cn1nc(-c2ccccc2)c(-c2nc(-c3ccc(Cl)cc3)no2)c1Cl`, the inhibition was -4.1% (inactive).

For `COc1ccc(OC)c(NC(=O)CN(Cc2ccc(Cl)cc2)S(C)(=O)=O)c1`, the inhibition is 90.1% (active).

With `NC(N)=N/N=C/c1ccc(Cl)c([N+](=O)[O-])c1`, the inhibition was 100% (active).

`O=C(CSc1cccc[n+]1[O-])NCCCc1ccccc1`: the inhibition was 1.17% (inactive).

With `COc1cccc(NC(=S)N(Cc2ccc(C)cc2)Cc2ccccn2)c1`, the inhibition was 94.4% (active).

Consider `CN(CC#CCC(c1ccccc1)c1ccccc1)C(C)(C)C`, for which the inhibition is 100% (active).

For the molecule `COc1cccc(C2c3[nH]c4ccccc4c3CCN2Cc2cccc(C)n2)c1` (stereo not given), the inhibition is 82.2% (active).

As for `COc1ccc(N/N=C2/CCCCC2=O)cc1`, the inhibition is 67.6% (active).

With `CCC(C)(C)NC(=O)C(c1cccc(OC)c1OC)N(CC(C)C)C(=O)CCC(=O)Nc1cc(C)on1` (stereo not given), the inhibition was 9.34% (inactive).

Turning to `Cc1cccc(C)c1NC(=O)CSc1nnc(-c2ccccc2)n1Cc1ccc2c(c1)OCO2`, the inhibition was 53.4% (active).

As to `O=C(NCCCN1CCOCC1)c1ccc([N+](=O)[O-])cc1[N+](=O)[O-]`, the inhibition was 57.7% (active).

Regarding `CC(=O)N(CCCN(C)C)c1nc2ccc(C)cc2s1`, the inhibition is -6.81% (inactive).

`CN1C(=O)/C(=C/C=C2\SCCN2C)OC1=S`: the inhibition is 12.9% (inactive).

As for `O=C(/C=C/c1ccccc1[N+](=O)[O-])OC1CCCCC1=O` (stereo not given), the inhibition was -5.55% (inactive).

In the case of `CC(C)N(C(=O)Cn1cc(SCC(=O)N2CCCC2)c2ccccc21)C(C)C`, the inhibition is -0.03% (inactive).

Turning to `CC(=O)N1N=C(c2ccccc2)OC1c1cccnc1` (stereo not given), the inhibition was -2.61% (inactive).

`Cc1ccc(C(=O)c2ccc(N3CCN(C)CC3)c([N+](=O)[O-])c2)cc1`: the inhibition was 12.3% (inactive).

Turning to `CCN(CC)S(=O)(=O)c1ccc(N2CCOCC2)c(NC(=O)C2COc3ccccc3O2)c1` (stereo not given), the inhibition is 26.2% (inactive).

Take `COCCN(C(=S)Nc1ccccc1OC)C1CCN(C(C)C)CC1`: the inhibition was -1.11% (inactive).

On to `Cc1cc(=O)n2[nH]c(-c3sccc3-n3c(C)ccc3C)cc2n1`, for which the inhibition is -1.8% (inactive).

As to `COC(=O)CN1C(=S)N(c2ccccc2)C(=O)C1CC(=O)Nc1ccc(Cl)cc1` (stereo not given), the inhibition was 50.4% (active).

For the molecule `O=C(CSc1ccc([N+](=O)[O-])cn1)Nc1ccc(N2CCOCC2)cc1`, the inhibition is -2.33% (inactive).

In the case of `Cc1nc(N2CCN(c3ccccn3)CC2)c2c(C)c(C(=O)Nc3ccc(F)cc3)sc2n1`, the inhibition is 43.6% (inactive).

As to `Cc1ccc2c(c1)C(c1ccccc1)N(C(=O)c1ccc(S(=O)(=O)N3CCOCC3)cc1)CC(=O)N2` (stereo not given), the inhibition is 56.5% (active).

With `O=C(CCc1ccccc1)NCCc1cccs1`, the inhibition was -9.15% (inactive).

With `Cn1c(=O)n(Cc2ccco2)c(=N)c2c3c(sc21)CCCC3`, the inhibition is 13.8% (inactive).

Regarding `CCOc1ccc2nc(SC(CC)C(=O)Nc3cc(C)on3)sc2c1` (stereo not given), the inhibition was 6.15% (inactive).

With `COc1cc(OC)cc(C(=O)NCCSCc2ccco2)c1`, the inhibition is -3.35% (inactive).

With `CCOc1c(CNCc2ccc(C(=O)O)cc2)cccc1OC`, the inhibition was -5.92% (inactive).

As for `c1cnc(NC2C3CC4CC(C3)CC2C4)nc1` (stereo not given), the inhibition was 27.5% (inactive).

As for `O=C(CSc1nc(O)c(Cc2ccccc2)c(=O)[nH]1)Nc1nc2c(s1)CCCC2`, the inhibition was 2.85% (inactive).

Regarding `CCCNC(=S)N1CCCC(c2nc3ccccc3[nH]2)C1` (stereo not given), the inhibition was 7.49% (inactive).

In the case of `CC(C)C(=O)Nc1ccc2oc(=O)ccc2c1`, the inhibition was 2.46% (inactive).

On to `O=C(c1ccc2c(c1)N(Cc1ccc(F)cc1)C(=O)c1ccccc1S2(=O)=O)N1CCN(c2ccccn2)CC1`, for which the inhibition was 97% (active).
